These results are taken from PubChem BioAssay (NCI).

Some test systems named below: DU-145 prostate; K-562 leukemia; MALME-3M melanoma; MDA-MB-231 breast; RXF 393 renal; SF-268 CNS; SF-295 CNS; SF-539 CNS; UACC-257 melanoma; M14 melanoma.
Test in all cases: NCI-60 one-dose screen, 48 h (100 = growth as untreated, 0 = no growth, -100 = all killed)
Holding throughout (conditions): 10 µM unless noted

Compounds without any hit were thinned out: in the full panel of roughly 83,000, 20% have a hit.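 Single-concentration screen, 48 h exposure, 96-well plates. Endpoint: percent growth. Below 10 = active.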 Values without a mark were called inactive. Activity calls are given as the source filed them.

With `C[C@@H]1CCCCCCCCC[C@H](O)C(=O)C[C@@H](SC[C@@H](O)C(=O)O)C(=O)O1`, the growth in the experiment with DU-145 prostate was 95.2%; with K-562 leukemia, 15.5%; in the experiment on MALME-3M melanoma, 94.7%; with MDA-MB-231 breast, 96%; in the experiment on RXF 393 renal it was 112%; in the experiment on SF-268 CNS, 98%. Besides, the growth with SF-295 CNS is 104%; in the experiment on SF-539 CNS it was 97.8%; in the experiment on UACC-257 melanoma, 83.4%; with M14 melanoma, 87%.
Turning to `C[C@H]1[C@H]2C3=CC[C@@H]4[C@@]5(C)C/C(=C/c6ccco6)C(=O)C(C)(C)[C@@H]5CC[C@@]4(C)[C@]3(C)CC[C@@]2(C(=O)N2CCOCC2)CC[C@@H]1C`, the growth is 88.1% in the experiment on DU-145 prostate; 27.4% with K-562 leukemia; 83.3% in the experiment with MALME-3M melanoma; 90.5% with MDA-MB-231 breast; 62% with RXF 393 renal; 85.8% in the experiment on SF-268 CNS. Moreover, the growth in the experiment on SF-295 CNS is 81.4%; with SF-539 CNS, 82.7%; in the experiment on UACC-257 melanoma, 88.4%; in the experiment on M14 melanoma, 76.9%.
Take `CCC(=O)c1c(C)[nH]c(C)c1C`: the growth in the experiment on DU-145 prostate was 0.904% (active); with K-562 leukemia, 110%; in the experiment on MALME-3M melanoma it was 116%; with MDA-MB-231 breast, 95.8%; with RXF 393 renal, 80.4%; in the experiment with SF-268 CNS, 90.7%. Moreover, the growth in the experiment with SF-295 CNS was 68.3%; in the experiment on SF-539 CNS, 105%; in the experiment on UACC-257 melanoma, 99%; in the experiment with M14 melanoma, 90.4%.
Turning to `O=C1C(Cl)=C(Nc2ccc(S(=O)(=O)c3ccc(NC4=C(Cl)C(=O)c5ccccc5C4=O)cc3)cc2)C(=O)c2ccccc21`, the growth in the experiment on DU-145 prostate was -15.1% (active); in the experiment on K-562 leukemia, 8.57% (active); in the experiment with MALME-3M melanoma, -48.5% (active); with MDA-MB-231 breast it was 45.4%; in the experiment on RXF 393 renal, -96% (active); in the experiment on SF-268 CNS it was -56.3% (active). In addition, the growth is 34.1% in the experiment on SF-295 CNS, 1.36% (active) in the experiment on SF-539 CNS, -81.3% (active) in the experiment with UACC-257 melanoma and -57.6% (active) in the experiment on M14 melanoma.
As to `COc1ccc(/C=C(\C#N)c2cc3ccccc3n2C(C)=O)cc1`, the growth in the experiment on DU-145 prostate is 99.7%; with K-562 leukemia it was 25.1%; in the experiment on MALME-3M melanoma, 83.8%; with MDA-MB-231 breast, 82%; in the experiment on RXF 393 renal, 88.3%; in the experiment with SF-268 CNS it was 97.3%. The growth with SF-295 CNS is 84%; in the experiment on SF-539 CNS it was 93.8%; with UACC-257 melanoma, 99.6%; with M14 melanoma it was 70.7%.
With `CCCNc1nc(N(C)O)nc(N(C)O)n1`, the growth was 24.9% with DU-145 prostate; 50.7% in the experiment with K-562 leukemia; 83.2% in the experiment on MALME-3M melanoma; 39.5% in the experiment on MDA-MB-231 breast; 39% in the experiment with RXF 393 renal; 35.2% in the experiment with SF-268 CNS. Further, the growth in the experiment with SF-295 CNS was 21.5%; with SF-539 CNS, 27.1%; in the experiment on UACC-257 melanoma it was 56.2%; in the experiment with M14 melanoma, 20.7%.
As to `Brc1ccc2c(c1)c(-c1nc(-c3c[nH]c4ncccc34)cs1)cn2CCCN1CCCCC1`, the growth was -44.4% (active) in the experiment on DU-145 prostate; -64.4% (active) in the experiment on K-562 leukemia; -45.9% (active) in the experiment on MALME-3M melanoma; -43.3% (active) in the experiment on MDA-MB-231 breast; 23.6% in the experiment on RXF 393 renal; 7.71% (active) in the experiment with SF-268 CNS. The growth is 27.3% with SF-295 CNS, -77.6% (active) in the experiment with SF-539 CNS, 66.1% with UACC-257 melanoma and -81.4% (active) in the experiment with M14 melanoma.
With `C=C(C)[C@@H]1CC[C@]2(C(=O)O)CC[C@]3(C)[C@H](CC[C@@H]4[C@@]5(C)C/C(=C/c6cccc(I)c6)C(=O)C(C)(C)[C@@H]5CC[C@]43C)[C@@H]12`, the growth is 28.7% with DU-145 prostate; 12.5% in the experiment on K-562 leukemia; 53.3% with MALME-3M melanoma; 56% with MDA-MB-231 breast; 51.9% with RXF 393 renal; 25.5% in the experiment with SF-268 CNS. Further, the growth with SF-295 CNS is 26.7%; in the experiment on SF-539 CNS it was 48.3%; in the experiment with UACC-257 melanoma, 20.7%; with M14 melanoma it was 30.3%.
As to `CC(C)=CCC[C@](C)(O)[C@H]1CC[C@]2(C)[C@@H]1CC[C@@H]1[C@@]3(C)C/C(=C/c4ccc(Br)cc4)C(=O)C(C)(C)[C@@H]3CC[C@]12C`, the growth in the experiment on DU-145 prostate is 85.6%; in the experiment on K-562 leukemia, 85.2%; in the experiment on MALME-3M melanoma it was 88.7%; in the experiment with MDA-MB-231 breast, 85.8%; with RXF 393 renal, 92.9%; in the experiment with SF-268 CNS it was 92.6%. The growth in the experiment on SF-295 CNS is 101%; in the experiment on SF-539 CNS, 99.5%; in the experiment on UACC-257 melanoma, 91.2%; in the experiment on M14 melanoma it was 80.3%.
As to `Cn1cc(-c2csc(-c3cn(CCN)c4ccc(Br)cc34)n2)c2cccnc21`, the growth with DU-145 prostate is 58.5%; in the experiment on K-562 leukemia it was 18.1%; with MALME-3M melanoma, 97.5%; with MDA-MB-231 breast, 62.4%; in the experiment with RXF 393 renal, 75.6%; with SF-268 CNS it was 78.4%. The growth is 100% with SF-295 CNS, 82.5% with SF-539 CNS, 92.8% in the experiment with UACC-257 melanoma and 86.1% in the experiment on M14 melanoma.
With `O=C1C(=O)N(CCCCn2cc(-c3ccccc3)nn2)c2ccccc21`, the growth was 105% with DU-145 prostate; 109% with K-562 leukemia; 92.9% with MALME-3M melanoma; 102% in the experiment on MDA-MB-231 breast; 114% in the experiment with RXF 393 renal; 101% in the experiment on SF-268 CNS. The growth is 102% with SF-295 CNS, 93.9% with SF-539 CNS, 100% in the experiment with UACC-257 melanoma and 96.1% in the experiment on M14 melanoma.
Take `CC(=O)Cc1nsc(NC(=O)c2ccoc2COc2ccccc2)n1`: the growth with DU-145 prostate was 106%; in the experiment with K-562 leukemia, 90.6%; with MALME-3M melanoma, 96.8%; with MDA-MB-231 breast it was 95%; in the experiment on RXF 393 renal, 113%; in the experiment with SF-268 CNS it was 96.3%. The growth in the experiment with SF-295 CNS is 98.6%; in the experiment on SF-539 CNS, 91.6%; with UACC-257 melanoma it was 93.2%; in the experiment with M14 melanoma, 95.4%.
As for `O=C(/C=C/c1cccc2ccccc12)Nc1ncc(Cc2ccccc2)s1`, the growth was 21.2% with DU-145 prostate; 8.6% (active) in the experiment on K-562 leukemia; 21.7% with MALME-3M melanoma; 25% in the experiment on MDA-MB-231 breast; -10% (active) in the experiment with RXF 393 renal; 50.8% in the experiment with SF-268 CNS. The growth was -40.1% (active) with SF-295 CNS, -24.4% (active) in the experiment with SF-539 CNS, 60.8% in the experiment with UACC-257 melanoma and -21.3% (active) in the experiment with M14 melanoma.
